TMEM16A act – activates or potentiates the mouse TMEM16A chloride channel; Q8BHY3; 340,000 tested, 0.3% active; AID 623877; B-score at 10 µM; HEK293 TMEM16A/YFP-H148Q/I152L, iodide quench fluorescence; active compounds read low;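 active means fluorescence-ratio B-score plate-corrected deviation score at least 3 library SD below zero, with starting fluorescence score within 5 deviations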;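 further: channel opened by trigger with iodide after compound preincubation; score built on the fluorescence ratio of max minus min over baseline; more negative score means more quench and so TMEM16A activation or potentiation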
Target sequence (Q8BHY3 whole entry, looked up): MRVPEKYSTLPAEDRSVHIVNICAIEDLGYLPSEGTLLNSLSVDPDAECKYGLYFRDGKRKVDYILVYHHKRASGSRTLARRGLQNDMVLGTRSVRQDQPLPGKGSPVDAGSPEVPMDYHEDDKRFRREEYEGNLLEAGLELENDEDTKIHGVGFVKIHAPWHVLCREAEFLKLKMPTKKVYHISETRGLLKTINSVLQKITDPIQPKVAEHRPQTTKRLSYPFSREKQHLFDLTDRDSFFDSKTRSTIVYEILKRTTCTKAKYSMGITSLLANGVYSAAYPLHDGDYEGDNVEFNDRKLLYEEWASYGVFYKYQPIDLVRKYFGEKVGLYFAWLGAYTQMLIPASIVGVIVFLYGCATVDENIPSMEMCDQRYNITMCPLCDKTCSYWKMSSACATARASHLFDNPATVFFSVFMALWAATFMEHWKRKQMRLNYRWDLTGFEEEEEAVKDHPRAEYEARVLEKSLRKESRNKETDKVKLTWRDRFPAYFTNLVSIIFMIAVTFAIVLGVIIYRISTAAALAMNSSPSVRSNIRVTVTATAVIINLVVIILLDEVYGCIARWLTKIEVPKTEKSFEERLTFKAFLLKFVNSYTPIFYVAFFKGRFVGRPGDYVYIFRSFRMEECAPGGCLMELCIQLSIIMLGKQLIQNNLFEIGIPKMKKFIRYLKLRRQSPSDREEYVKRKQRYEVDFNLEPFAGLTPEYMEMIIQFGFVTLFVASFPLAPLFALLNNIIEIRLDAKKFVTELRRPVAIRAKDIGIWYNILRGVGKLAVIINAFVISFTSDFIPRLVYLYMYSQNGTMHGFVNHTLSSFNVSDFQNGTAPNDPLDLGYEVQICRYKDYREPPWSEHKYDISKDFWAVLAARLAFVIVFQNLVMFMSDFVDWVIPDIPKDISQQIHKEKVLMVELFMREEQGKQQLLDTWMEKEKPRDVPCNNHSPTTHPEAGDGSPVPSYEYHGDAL
Kir21 block – blocks the mouse Kir2.1 inward-rectifier potassium channel; HEK293-Kir2.1, FluxOR thallium flux fluorescence; active compounds read low; B-score at 10 µM; 310,000 tested, 0.85% active;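 active means fluorescence ratio B-score at or below minus 3 SD of library scores, with starting-brightness B-score within 2 SD, cut at about -4.2 in these data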;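 further: channel flux triggered by added potassium and thallium sulfate stimulus; B-score of peak minus minimum fluorescence over baseline after thallium stimulus; more negative B-score means stronger Kir2.1 block with less thallium influx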
KCNK3 block – human KCNK3 channel inhibition, primary screen. B-score at 10 µM. 340,000 tested, 0.84% active. CHO-KCNK3 thallium flux, FluxOR fluorescence; active compounds read low. AID 602410;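 active means B-score under library mean minus 4 SD, starting fluorescence ratio at most library mean plus 5 SD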;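 further: more negative B-score means stronger inhibition of thallium flux through KCNK3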
KCNK9 block – inhibitors of human KCNK9 two-pore domain potassium channel; Q9NPC2; HEK293 KCNK9, FluxOR thallium flux fluorescence; active compounds read low; B-score at 10 µM; 310,000 tested, 1.2% active; AID 488922;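 active means ratio B-score over 3 SD below the library mean, with starting fluorescence within 5 SD of its mean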;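 further: negative B-score means less thallium flux so channel inhibition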
TMEM16A inh – inhibitors of mouse TMEM16A calcium-activated chloride channel; Q8BHY3; HEK293 TMEM16A/YFP iodide influx fluorescence, ionomycin; normalized B-score (activity score, 25-100; higher = stronger inhibition) at 10 µM; 310,000 tested, 1.2% active; AID 588511;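 active means ratio plate-corrected score three or more library SD toward inhibition, starting fluorescence score within five deviations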;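 further: score derived from kinetic fluorescence span divided by baseline fluorescence per well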
KCNK3 confirm – human KCNK3 channel inhibition, confirmation assay. shares compounds with KCNK3 block. CHO-KCNK3 thallium flux, FluxOR fluorescence; 0% buffer, 100% carvedilol maximal block. ratio percent of control, % at 10 µM. 2,400 tested, 99% active. AID 651638;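 active means ratio percent of control, averaged over triplicates, above buffer control mean plus 5 SD, cut at about 64% in these data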;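 further: ratio is the fluorescence rise from min to max over baseline after thallium stimulus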
KCNK3 uninduced – activity in cells without induced KCNK3 expression. shares compounds with KCNK3 block. non-induced KCNK3 parental cells, FluxOR thallium flux; active compounds read low. thallium flux ratio (lower = more inhibition) at 10 µM. 2,400 tested, 40% active. AID 651747;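 active means thallium flux ratio, averaged over three wells, more than 5 SD below the buffer control mean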;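 further: host cells are CHO cells without KCNK3 induction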
Numbers stand for hits; – = inactive; · = no result given. This is a sample that favours compounds with a hit; in the whole collection about 3.5% have one here.

SMILES | TMEM16A act | Kir21 block | KCNK3 block | KCNK9 block | TMEM16A inh | KCNK3 confirm | KCNK3 uninduced
CCc1ccc(-c2cc(C)no2)cc1S(=O)(=O)N1CCN(c2ccccc2F)CC1 | – | – | -8.8 | – | – | 81 | –
COC(=O)C1=C(C(=O)OC)[C@@H]2N(Cc3ccccc3)c3ccccc3[C@@]23C[C@@H](C(=O)OC)N(C(C)=O)C3=N1 | – | – | – | – | – | · | ·
Cc1ccc(NC(=O)CN2CCN(C)CC2)cc1Br | – | – | – | – | · | · | ·
CN1c2ccccc2C(=O)NC1c1ccc(Cl)cc1 (stereo not drawn) | – | – | – | – | – | · | ·
CCn1c(SC(C)C(=O)OC)nnc1-c1c[nH]c2ccccc12 (stereo not drawn) | – | – | – | – | – | · | ·
CC(=O)C1=NN(c2ccc(Cl)cc2)C(c2ccc3c(c2)OCO3)N(C(C)=O)N1C (stereo not drawn) | – | – | -8.83 | – | – | 95.3 | 0.152
CCOC(=O)C1=C(CSc2nc(CC)c(C)cc2C#N)OC(N)=C(C#N)C1c1ccccc1 (stereo not drawn) | – | – | -9.79 | – | – | 109.3 | –
Cc1ccccc1-c1cccc([C@@H]2C[C@H]3C(CN2)CON3C)c1 (stereo partly drawn) | · | · | – | · | · | · | ·
Cc1ccc(OCn2c(=O)sc3ccccc32)cc1 | – | – | -11 | – | – | 112 | –
COc1ccc(NC(=O)CC2C(=O)N(C)C(=S)N2CCc2ccc(F)cc2)cc1 (stereo not drawn) | – | – | – | – | – | · | ·
S=C(Nc1ccccc1)Nc1ccc(OCc2ccc(Cl)cc2Cl)cc1 | – | – | – | – | – | · | ·
CC(C)NC(=S)n1cc(C(=O)c2cc(Cl)cc(Cl)c2O)cn1 | – | – | – | – | – | · | ·
CC(C)c1ccc(CN2C(=O)NC3(CCCCCC3)C2=O)cc1 | – | – | – | – | – | · | ·
COc1cc(C(=O)N2c3ccccc3CCC2C)cc(OC)c1OC (stereo not drawn) | – | – | – | – | – | · | ·
C(CNC1C2CC3CC(C2)CC1C3)CN1CCOCC1 (stereo not drawn) | – | – | – | – | – | · | ·
COc1ccc(NC(=S)N(CCc2c(C)[nH]c3ccc(C)cc23)Cc2cccnc2)cc1 | – | – | -12.1 | -6.87 | – | 96.3 | 0.153
CCCCc1nc(N2CCOCC2)c(C#N)c2c1CCCC2 | – | – | -11.4 | – | – | 108.3 | –
O=c1oc2cc(Oc3c([N+](=O)[O-])cc(C(F)(F)F)cc3[N+](=O)[O-])ccc2c2c1CCCC2 | – | – | -9.74 | – | – | 136.0 | 0.142
c1cnc(SCCCOc2ccc3ccccc3c2)nc1 | – | – | -10.3 | – | – | 114.3 | 0.14
COc1cccc(-c2nn(-c3ccc(C)cc3)cc2C(=O)N2CCc3cc(OC)c(OC)cc3C2)c1 | – | – | -9.8 | – | – | 104 | 0.14
CC(=O)N(CCCNC(=O)c1ccccc1)C(=O)c1ccccc1 | – | – | – | – | – | · | ·
CCOC(=O)c1sc(NC(=O)c2ccccc2)cc1C | – | – | – | – | – | · | ·
COc1ccc(OC)c(S(=O)(=O)n2cnc3cc(C)c(C)cc32)c1 | – | – | -11.2 | – | – | 98.7 | –
CCCc1nn(-c2cc(Cl)ccc2OC)c2c1C(=O)CC(C)(C)C2 | – | – | -11 | – | – | 87 | –
Cc1ccc(NS(=O)(=O)c2cccc3nsnc23)cc1[N+](=O)[O-] | – | – | – | – | – | · | ·
SMILES | TMEM16A act | Kir21 block | KCNK3 block | KCNK9 block | TMEM16A inh | KCNK3 confirm | KCNK3 uninduced
O=C(COC(=O)COc1ccc(Br)cc1)NCc1ccccc1 | – | · | – | · | · | · | ·
Cc1cccc(NC(=O)c2ccc(C)c(S(=O)(=O)N3CCOCC3)c2)n1 | – | · | – | · | · | · | ·
C[C@H](CO)N1C[C@H](C)[C@@H](CN(C)S(=O)(=O)c2ccccc2)Oc2c(NC(=O)CCC(F)(F)F)cccc2C1=O | – | · | -12 | · | · | 110 | –
Cc1cc(=O)c(C(=O)Nc2cccc(N3CCCC3=O)c2)nn1-c1ccccc1Cl | – | · | – | · | · | · | ·
CC1CCc2sc(C(=O)N/N=C/c3ccc(O)cc3)cc2C1 (stereo not drawn) | – | – | -10.3 | – | – | 57.3 | –
COc1ccccc1NC(=O)Nc1nnc(C(C)C)s1 | – | – | – | – | – | · | ·
Cc1cc(O)c(C(C)C)cc1NC(=O)Nc1cc(Cl)ccc1Cl | – | · | -12 | · | · | 114 | 0.16
CCCCC(=O)Nc1cccc(-c2nnc(-c3ccccc3)o2)c1 | – | – | – | -6.7 | – | 123 | –
N#CCC(CNc1ncc(C(F)(F)F)cc1Cl)OC(=O)c1ccc(Cl)cc1Cl (stereo not drawn) | – | – | -9.5 | – | – | 102 | 0.16
O=C(c1ccco1)N1CCCC(N2CCN(c3ccccc3F)CC2)C1 (stereo not drawn) | – | – | – | – | – | · | ·
O=C(O)C(=O)/C(=C\c1cccc2ccccc12)c1ccc2ccccc2n1 | – | – | -9.09 | – | – | 137.3 | –
O=C(NC1CCN(C(=O)N2c3ccccc3Sc3ccccc32)CC1)c1ccccc1F | – | – | -10.5 | – | – | 89.3 | –
Cc1cccc(/C(N)=N/OC(=O)c2cccc3ccccc23)c1 | – | – | -9.3 | – | – | 92 | –
Cc1cc(-c2ccc(C(C)C)c(S(=O)(=O)N3CCOc4ccccc43)c2)on1 | – | – | -12 | -6.7 | – | 111 | –
CCOC(=O)c1ccc(NS(=O)(=O)c2ccc3c(c2)NC(=O)CCS3)cc1 | – | – | – | – | – | · | ·
O=C(COC(=O)c1cc(S(=O)(=O)N2CCCC2)ccc1O)Nc1ccc(S(=O)(=O)N2CCOCC2)cc1 | – | – | – | – | – | · | ·
O=C(NCc1ccon1)C1CCC(=O)N(CCc2cccc(F)c2)C1 (stereo not drawn) | – | – | – | – | · | · | ·
Cc1cc(C)cc(NC(=S)N(CCN2CCCCC2)Cc2ccco2)c1 | – | – | -8.87 | – | – | 89.7 | –
CC1CCN(c2ccccc2NC(=O)c2ccc(Br)o2)CC1 | – | – | -9 | -8 | – | 126 | 0.15
O=C(/C=C\c1ccc2c(c1)OCO2)Nc1c2c(nn1-c1ccc(Cl)cc1)CSC2 | – | – | -8.87 | -6.97 | – | 65.0 | –
Cc1oc(-c2ccccc2)cc1C(=O)Nc1cccc2ccccc12 | – | – | -11 | – | – | 119 | 0.16
COc1ccccc1CNC(=O)COC(=O)c1cccc(-n2cnnn2)c1 | – | · | – | · | · | · | ·
O=C(NCCn1cc(SCc2ccc(F)cc2)c2ccccc21)c1ccccc1F | – | – | -16 | -7.5 | – | 140 | 0.12
